# Targets with a hit are over-represented here; the source holds about 8,800 in all. About 0.5% of all pairs of compound and target were hits. Unmarked numbers belong to inactive results.
# Columns and labels:
# Experiment in all cases: log2 fold change, soluble protein after heating vs DMSO (PISA); higher = thermal stabilisation; K562 lysate, 10 uM; active = over 0.2 and 3.5 SD of the protein, either way, in both replicates (recomputed)
# erlotinib = compound: C#Cc1cccc(Nc2ncnc3cc(OCCOC)c(OCCOC)cc23)c1 [erlotinib]
# Procedure, shortened: (§1)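 A 30 min treatment with 10 μM compound was applied to crude K562 extract at 1 mg/mL protein in PBS pH 7.4 with 1 mM MgCl2. Heating for 3 min spanned 48°C-58°C, after which aliquots were pooled, adjusted to 0.5% NP-40 at 4°C and spun at 21,000xg for 90 min. TMTpro 16plex LC-MS/MS of the supernatant, with channel sums equalised, gave values recorded as log-two fold change in thermal stability against solvent controls, from duplicates.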
# [1] = compound: C/C(=N\NC(=O)C1=CC(=CC=C1)S(=O)(=O)N2CCOCC2)/C3=C(C=CC(=C3)Cl)O
# Procedure, shortened: as §1
# [2] = compound: C1=CC(=CC=C1C2=NC3=C(N2)C=C(C=C3)C(=O)N)OC4=CC=C(C=C4)Cl
# Procedure, shortened: as §1
# [3] = compound: C1=CC2=C(C=CC(=C2)/C=C\3/C(=O)NC(=NCC4=CC=CS4)S3)N=C1
# Procedure, shortened: as §1
# [4] = compound: C1=CC=C(C=C1)C2=NC(=C(N2)C3=CC=NC=C3)C4=CC(=C(C=C4)Cl)O
# Procedure, shortened: as §1
# [5] = compound: C1=CC=C2C(=C1)C3=NNC4=CC=CC(=C43)C2=O
# Procedure, shortened: as §1
# [6] = compound: C1CCN(C1)C(=O)NC2=CC=CC(=C2)NC3=NC=C(C(=N3)NCCC4=CN=CN4)Br
# Procedure, shortened: as §1
# [7] = compound: C1CN(CCC1(CC2=CC=C(C=C2)Cl)N)C3=NC=NC4=C3C=CN4
# Procedure, shortened: as §1
# IRAK-1-4 Inhibitor I = compound: C1COCCN1CCN2C3=CC=CC=C3N=C2NC(=O)C4=CC(=CC=C4)[N+](=O)[O-] [IRAK-1-4 Inhibitor I]
# Procedure, shortened: as §1
# [8] = compound: CC(=O)c1cnc2ccc(-c3cc(Cl)c(O)c(Cl)c3)nc2c1N[C@H]1CC[C@H](CN(C)C)CC1
# Procedure, shortened: as §1
# ralimetinib = compound: CC(C)(C)Cn1c(N)nc2ccc(-c3[nH]c(C(C)(C)C)nc3-c3ccc(F)cc3)nc21 [ralimetinib]
# Procedure, shortened: as §1
# [9] = compound: CC(C)(O)CC(=O)NCCn1ccc2ncnc(Nc3ccc(Oc4cccc(C(F)(F)F)c4)c(Cl)c3)c21
# Procedure, shortened: as §1
# [10] = compound: CC(C)C1=C2N=C(C=C(N2N=C1)NCC3=CC=CC=C3)NCCCCCCN
# Procedure, shortened: as §1
# [11] = compound: CC1=C(C(CC(=O)N1)C2=CC=C(C=C2)C(F)(F)F)C(=O)NC3=C(C=C4C(=C3)C=NN4)F
# Procedure, shortened: as §1
# [12] = compound: CC1=C(C2=C(C=C1)C(=O)C3=CC=CC=C3N2CCCN)C
# Procedure, shortened: as §1
# [13] = compound: CC1=C(C=C(C=C1)NC(=O)C2=CC(=CC=C2)C(C)(C)C#N)NC3=CC4=C(C=C3)N=CN(C4=O)C
# Procedure, shortened: as §1
# [14] = compound: CC1=C(C=C(C=C1)NC(=O)C2=CC(=CC=C2)N(C)C)NC(=O)C3=CC=C(C=C3)O
# Procedure, shortened: as §1
# [15] = compound: CC1=CC=C(C=C1)SC2=C3C=C(SC3=CN=C2)C(=O)N
# Procedure, shortened: as §1
# [16] = compound: C1=CC2=NC=CN=C2C=C1/C=C/3\C(=O)NC(=O)S3
# Procedure, shortened: as §1
# ibrutinib = compound: C=CC(=O)N1CCC[C@@H](n2nc(-c3ccc(Oc4ccccc4)cc3)c3c(N)ncnc32)C1 [ibrutinib]
# Procedure, shortened: as §1
# Sequence of UniProt P11441 (P11441 whole entry, looked up): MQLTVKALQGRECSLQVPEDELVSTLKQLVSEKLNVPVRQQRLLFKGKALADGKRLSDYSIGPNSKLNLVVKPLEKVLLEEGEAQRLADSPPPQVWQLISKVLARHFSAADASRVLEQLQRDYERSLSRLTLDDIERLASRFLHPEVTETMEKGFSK
# Sequence of UniProt Q9UGJ1 (Q9UGJ1 whole entry, looked up): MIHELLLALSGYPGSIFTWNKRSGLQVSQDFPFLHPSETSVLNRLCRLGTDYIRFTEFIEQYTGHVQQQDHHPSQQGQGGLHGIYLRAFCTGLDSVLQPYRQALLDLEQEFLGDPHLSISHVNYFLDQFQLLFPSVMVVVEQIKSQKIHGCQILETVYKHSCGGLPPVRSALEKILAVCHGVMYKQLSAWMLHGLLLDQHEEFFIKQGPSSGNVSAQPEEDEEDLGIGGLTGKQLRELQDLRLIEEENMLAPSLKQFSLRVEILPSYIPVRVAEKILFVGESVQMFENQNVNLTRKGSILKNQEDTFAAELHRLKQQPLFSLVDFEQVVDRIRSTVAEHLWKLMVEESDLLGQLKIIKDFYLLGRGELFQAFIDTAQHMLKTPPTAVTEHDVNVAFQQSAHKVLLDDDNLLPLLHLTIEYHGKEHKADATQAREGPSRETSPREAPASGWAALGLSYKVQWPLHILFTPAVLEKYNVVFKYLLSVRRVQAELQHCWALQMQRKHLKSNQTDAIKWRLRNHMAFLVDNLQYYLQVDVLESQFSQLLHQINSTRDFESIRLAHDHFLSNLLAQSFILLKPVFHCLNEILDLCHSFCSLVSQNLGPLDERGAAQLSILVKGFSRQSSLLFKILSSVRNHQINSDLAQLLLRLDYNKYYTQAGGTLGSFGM
# Sequence of UniProt P0DPH7 (P0DPH7 whole entry, looked up): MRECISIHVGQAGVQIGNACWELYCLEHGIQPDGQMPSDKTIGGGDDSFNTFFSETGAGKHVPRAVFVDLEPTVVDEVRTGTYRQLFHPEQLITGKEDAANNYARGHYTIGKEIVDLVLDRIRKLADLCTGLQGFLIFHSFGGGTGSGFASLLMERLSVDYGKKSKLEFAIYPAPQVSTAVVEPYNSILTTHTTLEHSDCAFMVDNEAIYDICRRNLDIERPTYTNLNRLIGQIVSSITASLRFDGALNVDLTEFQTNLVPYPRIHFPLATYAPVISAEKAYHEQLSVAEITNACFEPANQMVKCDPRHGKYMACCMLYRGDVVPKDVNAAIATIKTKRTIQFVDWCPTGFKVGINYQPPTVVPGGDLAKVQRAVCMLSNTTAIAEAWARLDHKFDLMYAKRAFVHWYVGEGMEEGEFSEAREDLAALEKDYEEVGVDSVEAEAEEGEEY
# Sequence of UniProt O60704 (O60704 whole entry, looked up): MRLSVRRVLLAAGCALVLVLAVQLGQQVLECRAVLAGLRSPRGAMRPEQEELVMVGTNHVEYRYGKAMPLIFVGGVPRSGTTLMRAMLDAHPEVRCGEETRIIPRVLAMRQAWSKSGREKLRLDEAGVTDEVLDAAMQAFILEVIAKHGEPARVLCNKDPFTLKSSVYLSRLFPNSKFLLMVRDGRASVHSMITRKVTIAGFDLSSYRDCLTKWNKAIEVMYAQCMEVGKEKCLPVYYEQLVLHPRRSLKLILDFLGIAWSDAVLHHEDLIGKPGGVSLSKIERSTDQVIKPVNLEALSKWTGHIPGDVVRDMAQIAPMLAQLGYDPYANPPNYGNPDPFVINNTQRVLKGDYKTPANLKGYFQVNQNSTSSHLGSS
# Sequence of UniProt Q9Y5Z9 (Q9Y5Z9 whole entry, looked up): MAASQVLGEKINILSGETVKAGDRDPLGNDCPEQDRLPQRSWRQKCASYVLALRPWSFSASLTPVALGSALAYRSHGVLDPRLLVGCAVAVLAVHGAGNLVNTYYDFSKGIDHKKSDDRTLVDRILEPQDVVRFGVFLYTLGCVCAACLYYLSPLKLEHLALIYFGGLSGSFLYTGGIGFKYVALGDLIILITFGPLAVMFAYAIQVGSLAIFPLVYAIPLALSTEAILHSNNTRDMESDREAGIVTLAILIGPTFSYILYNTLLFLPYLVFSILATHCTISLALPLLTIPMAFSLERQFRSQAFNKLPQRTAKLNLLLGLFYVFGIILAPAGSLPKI
# Sequence of UniProt Q14CS0 (Q14CS0 whole entry, looked up): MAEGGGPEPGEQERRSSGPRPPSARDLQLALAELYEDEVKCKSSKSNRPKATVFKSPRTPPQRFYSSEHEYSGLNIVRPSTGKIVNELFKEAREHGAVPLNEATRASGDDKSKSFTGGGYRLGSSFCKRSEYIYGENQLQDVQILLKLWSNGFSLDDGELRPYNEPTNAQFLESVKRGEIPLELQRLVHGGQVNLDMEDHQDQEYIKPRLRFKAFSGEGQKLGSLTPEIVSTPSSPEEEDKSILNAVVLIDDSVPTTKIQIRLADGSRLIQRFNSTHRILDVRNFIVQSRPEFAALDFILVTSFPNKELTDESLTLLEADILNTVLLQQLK
# Sequence of UniProt Q99081 (Q99081 whole entry, looked up): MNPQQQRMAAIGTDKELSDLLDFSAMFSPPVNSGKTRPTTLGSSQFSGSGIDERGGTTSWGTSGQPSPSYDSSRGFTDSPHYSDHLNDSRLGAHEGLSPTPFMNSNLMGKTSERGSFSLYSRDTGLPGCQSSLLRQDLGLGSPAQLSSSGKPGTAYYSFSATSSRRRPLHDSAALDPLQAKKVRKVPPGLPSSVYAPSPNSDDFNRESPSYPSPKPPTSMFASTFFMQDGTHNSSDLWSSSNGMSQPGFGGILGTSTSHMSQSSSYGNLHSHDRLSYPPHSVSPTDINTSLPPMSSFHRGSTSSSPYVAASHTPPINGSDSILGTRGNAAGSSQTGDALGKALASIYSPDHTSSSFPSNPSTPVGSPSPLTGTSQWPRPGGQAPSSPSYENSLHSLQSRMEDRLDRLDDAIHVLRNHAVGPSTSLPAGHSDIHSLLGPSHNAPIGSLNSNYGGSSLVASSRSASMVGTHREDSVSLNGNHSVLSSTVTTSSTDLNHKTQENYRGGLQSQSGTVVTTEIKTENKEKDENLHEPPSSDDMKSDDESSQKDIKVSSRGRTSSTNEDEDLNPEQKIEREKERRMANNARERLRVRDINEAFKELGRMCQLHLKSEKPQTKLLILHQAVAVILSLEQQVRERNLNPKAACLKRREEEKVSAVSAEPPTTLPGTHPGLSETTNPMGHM
# Sequence of UniProt Q5TAX3 (Q5TAX3 whole entry, looked up): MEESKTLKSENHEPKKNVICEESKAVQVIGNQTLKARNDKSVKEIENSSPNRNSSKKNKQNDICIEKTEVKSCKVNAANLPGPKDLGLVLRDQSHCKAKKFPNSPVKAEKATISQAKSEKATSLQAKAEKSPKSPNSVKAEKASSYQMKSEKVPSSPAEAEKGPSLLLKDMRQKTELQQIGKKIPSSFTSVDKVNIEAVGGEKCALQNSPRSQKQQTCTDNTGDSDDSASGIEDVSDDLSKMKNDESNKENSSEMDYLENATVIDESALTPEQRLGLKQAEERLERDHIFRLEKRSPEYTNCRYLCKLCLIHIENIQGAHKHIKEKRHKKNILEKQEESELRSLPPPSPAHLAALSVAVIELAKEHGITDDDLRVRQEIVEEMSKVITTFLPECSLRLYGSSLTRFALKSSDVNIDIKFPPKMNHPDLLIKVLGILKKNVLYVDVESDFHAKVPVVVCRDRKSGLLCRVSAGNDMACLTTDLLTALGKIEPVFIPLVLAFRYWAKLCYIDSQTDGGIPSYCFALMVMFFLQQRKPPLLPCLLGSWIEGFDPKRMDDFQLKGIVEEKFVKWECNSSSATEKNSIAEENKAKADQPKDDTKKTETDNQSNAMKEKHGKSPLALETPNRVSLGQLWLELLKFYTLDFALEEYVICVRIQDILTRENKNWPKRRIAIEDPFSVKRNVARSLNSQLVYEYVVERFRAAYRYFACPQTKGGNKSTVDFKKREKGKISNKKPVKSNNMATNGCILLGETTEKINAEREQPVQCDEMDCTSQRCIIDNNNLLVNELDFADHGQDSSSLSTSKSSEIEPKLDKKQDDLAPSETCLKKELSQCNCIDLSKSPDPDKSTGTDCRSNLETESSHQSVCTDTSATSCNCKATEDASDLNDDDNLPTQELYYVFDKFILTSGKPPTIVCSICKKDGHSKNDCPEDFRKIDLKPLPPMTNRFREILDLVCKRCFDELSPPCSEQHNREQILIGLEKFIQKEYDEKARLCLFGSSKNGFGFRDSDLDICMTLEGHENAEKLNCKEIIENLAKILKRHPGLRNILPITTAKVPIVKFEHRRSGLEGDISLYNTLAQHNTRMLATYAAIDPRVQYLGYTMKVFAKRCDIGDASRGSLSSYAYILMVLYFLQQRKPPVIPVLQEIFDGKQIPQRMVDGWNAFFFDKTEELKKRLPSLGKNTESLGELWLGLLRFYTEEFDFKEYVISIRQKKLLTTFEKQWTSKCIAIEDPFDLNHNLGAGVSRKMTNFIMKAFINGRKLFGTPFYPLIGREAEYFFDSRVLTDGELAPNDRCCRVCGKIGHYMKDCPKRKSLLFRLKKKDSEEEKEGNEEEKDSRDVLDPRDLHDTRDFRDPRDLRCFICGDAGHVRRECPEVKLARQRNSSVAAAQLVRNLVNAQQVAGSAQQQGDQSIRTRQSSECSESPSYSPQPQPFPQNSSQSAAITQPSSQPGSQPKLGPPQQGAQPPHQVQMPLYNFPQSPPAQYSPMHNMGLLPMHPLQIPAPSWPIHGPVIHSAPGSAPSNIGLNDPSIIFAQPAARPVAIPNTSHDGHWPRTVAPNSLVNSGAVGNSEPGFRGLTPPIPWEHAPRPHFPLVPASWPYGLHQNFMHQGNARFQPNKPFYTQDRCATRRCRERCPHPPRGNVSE
Target,log2 fold change (erlotinib),log2 fold change [1],log2 fold change [2],log2 fold change [3],log2 fold change [4],log2 fold change [5],log2 fold change [6],log2 fold change [7],log2 fold change (IRAK-1-4 Inhibitor I),log2 fold change [8],log2 fold change (ralimetinib),log2 fold change [9],log2 fold change [10],log2 fold change [11],log2 fold change [12],log2 fold change [13],log2 fold change [14],log2 fold change [15],log2 fold change [16],log2 fold change (ibrutinib)
UBIAD1 (UniProt Q9Y5Z9),0.013,0.16,-0.128,0.092,0.249,0.46 (active),0.023,0.057,-0.042,-0.012,0.01,0.007,0.067,-0.159,-0.049,0.088,0.012,0.009,–,–
TPM1 (UniProt H7BYY1),-0.034,-0.004,-0.057,0.026,0.091,-0.041,0.012,-0.02,-0.071,-0.018,-0.035,0.068,0.037,-0.027,0.023,-0.045,0.039,-0.034,-0.008,-0.002
TUBA3C (UniProt P0DPH7),0.03,-0.605,0.039,-0.029,-0.023,-0.01,-0.011,0.036,0.037,-0.007,0.041,-0.045,-0.047,0.002,0.029,-0.021,0.038,0.001,0.023,-0.009
UCHL5 (UniProt Q5LJA9),-0.052,0.084,0.005,-0.024,0.016,-0.045,0.035,0.006,0.054,0.078,-0.007,-0.113,0.044,–,0,0.012,0.035,0.01,-0.032,0.009
TCF12 isoform 3 (UniProt Q99081),-0.001,-0.025,0.081,0.006,-0.017,0.003,-0.063,0.006,0.051,-0.029,-0.022,-0.054,0.002,-0.008,0.064,-0.008,0.011,0.109,-0.004,0.059
UBR4 (UniProt Q5T4S7),0,0.039,-0.016,0.017,0.008,-0.01,-0.021,0.002,-0.009,-0.008,0.02,-0.011,-0.02,0.003,0.011,0.009,0.014,0.01,-0.006,-0.019
UBL4A (UniProt P11441),-0.04,0.014,-0.069,0.005,0.021,0.04,0.024,-0.028,-0.042,0.055,0,0.049,0.009,-0.023,-0.02,-0.044,-0.002,0.025,0.087,0.056
TPST2 (UniProt O60704),-0.064,-0.062,0.042,0.049,-0.016,-0.06,0.015,0.032,-0.038,-0.036,0.006,0.019,-0.08,0.039,-0.06,-0.039,-0.036,-0.08,-0.002,-0.098
TUT4 (UniProt Q5TAX3),-0.009,-0.048,-0.014,-0.062,-0.004,-0.021,-0.029,0.019,0.023,-0.013,0.006,-0.07,0.023,-0.003,-0.045,-0.165,-0.007,0.041,-0.054,0.024
TK1 (UniProt K7ERV3),0.01,-0.061,0.078,-0.047,0.048,0.036,0.017,0.222,0.04,–,-0.018,-0.061,-0.114,-0.013,-0.023,0.032,-0.028,–,-0.114,0.175
UBXN2B (UniProt Q14CS0),-0.008,-0.079,0.073,-0.045,-0.062,0.149,-0.04,-0.046,-0.028,0.19,0.087,-0.075,0.002,-0.189,-0.192,–,0.022,-0.011,-0.01,0.108
TUBGCP4 (UniProt Q9UGJ1),-0.017,-0.017,-0.007,0.015,-0.01,-0.028,0.133,0.045,0.052,-0.051,0.052,-0.037,0,0.021,-0.048,-0.002,0.05,0.043,-0.018,0

# Reference: the supplement of paper PMC10849652
